# Laboratory results taken from PubChem BioAssay.
# Unmarked numbers belong to inactive results. A call without a number means that no potency is given here. For some of these results: Potency and affinity values are given separately. Active and inactive are the calls of the source. Unless noted, how the calls were made is not given here.
# Tests used:
# [1] = antimalarial activity against Dd2 strain (AID 2302;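 active means growth inhibition above 50% at the single 2 µM test dose, taken to imply half-maximal potency below 2 µM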); details: P. falciparum Dd2 in RBCs, LDH growth readout, 72 h; at 2 µM; hits give high values
# [2] = human hepatoma cell viability loss – ATP luminescence, cytotoxicity control for P. falciparum antimalarial project, primary screen (AID 2303;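 active means inhibition above 50%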); details: HepG2 viability, 24-48 h, at 10 µM, hits give high values
# [3] = target: L-lactate dehydrogenase (Plasmodium falciparum (isolate CDC / Honduras)) (UniProt Q27743); experiment: PfLDH activity inhibition – cell lysate, 3D7 strain, counter-screen for P. falciparum growth inhibition project (AID 2304); details: P. falciparum 3D7 crude extract, LDH APAD/NBT absorbance; at 2 µM; hits give high values
# Sequence of L-lactate dehydrogenase (Plasmodium falciparum (isolate CDC / Honduras)) (Q27743 whole entry, looked up): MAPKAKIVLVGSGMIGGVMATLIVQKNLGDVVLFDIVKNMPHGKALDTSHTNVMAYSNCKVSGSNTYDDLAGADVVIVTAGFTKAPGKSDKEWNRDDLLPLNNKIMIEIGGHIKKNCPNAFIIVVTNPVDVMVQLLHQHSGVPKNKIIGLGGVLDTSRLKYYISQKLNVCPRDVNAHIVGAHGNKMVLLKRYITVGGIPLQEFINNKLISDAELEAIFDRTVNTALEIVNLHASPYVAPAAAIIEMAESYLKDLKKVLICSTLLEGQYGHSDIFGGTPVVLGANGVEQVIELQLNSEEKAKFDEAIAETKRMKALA
# [4] = inhibition of 3D7 malaria parasite growth – strain 3D7 (AID 2306); details: P. falciparum 3D7 erythrocytic growth, LDH absorbance, 72 h; at 2 µM; hits give high values
# [5] = target: Calcium-dependent protein kinase 1 (Plasmodium falciparum (isolate 3D7)) (UniProt P62344); experiment: PfCDPK1 kinase inhibitors, biochemical, TCAMS library (AID 1159585; cut-off not given, nearly all actives have IC50 up to about 0.98 µM;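 further: inhibitors leave more ATP so luminescence rises with inhibition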); details: recombinant PfCDPK1, Kinase-Glo ATP depletion luminescence
# Sequence of Calcium-dependent protein kinase 1 (Plasmodium falciparum (isolate 3D7)) (P62344 whole entry, looked up): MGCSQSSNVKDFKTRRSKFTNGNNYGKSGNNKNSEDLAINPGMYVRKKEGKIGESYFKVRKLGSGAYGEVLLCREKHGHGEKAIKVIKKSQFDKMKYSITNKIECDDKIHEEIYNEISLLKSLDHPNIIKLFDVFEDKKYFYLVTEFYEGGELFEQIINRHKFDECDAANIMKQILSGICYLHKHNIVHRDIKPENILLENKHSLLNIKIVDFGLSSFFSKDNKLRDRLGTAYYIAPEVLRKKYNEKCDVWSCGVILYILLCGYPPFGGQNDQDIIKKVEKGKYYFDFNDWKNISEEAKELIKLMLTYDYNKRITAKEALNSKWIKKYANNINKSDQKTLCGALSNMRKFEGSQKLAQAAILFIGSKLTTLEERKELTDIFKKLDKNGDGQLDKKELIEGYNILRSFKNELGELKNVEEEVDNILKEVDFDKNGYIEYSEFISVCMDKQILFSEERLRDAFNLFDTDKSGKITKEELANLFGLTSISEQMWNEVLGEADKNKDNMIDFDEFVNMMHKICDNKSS
# [6] = target: Plasmodium falciparum protein kinase 6 (PK6, PF3D7_1337100) (UniProt Q8IDW1); experiment: PfPK6 kinase inhibitors, biochemical, TCAMS library (AID 1159586); details: recombinant PfPK6, Kinase-Glo ATP depletion luminescence
# Sequence of Plasmodium falciparum protein kinase 6 (PK6, PF3D7_1337100) (Q8IDW1 1-305): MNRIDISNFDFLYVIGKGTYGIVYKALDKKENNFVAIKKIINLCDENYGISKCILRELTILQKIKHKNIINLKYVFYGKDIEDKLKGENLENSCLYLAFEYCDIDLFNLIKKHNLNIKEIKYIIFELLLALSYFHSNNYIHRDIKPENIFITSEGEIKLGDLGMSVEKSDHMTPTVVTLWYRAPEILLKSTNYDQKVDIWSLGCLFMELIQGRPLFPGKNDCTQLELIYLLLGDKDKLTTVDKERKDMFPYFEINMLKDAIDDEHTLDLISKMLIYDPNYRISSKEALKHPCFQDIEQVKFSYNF
# [7] = target: Protein kinase 7 (PK7), Plasmodium falciparum 3D7 (PF3D7_0213400) (UniProt Q7YTF7); experiment: inhibition of Plasmodium PK7 catalytic activity – biochemical, TCAMS antimalarial set, Kinase-Glo luminescence (AID 1159587); details: recombinant PfPK7, Kinase-Glo ATP depletion luminescence
# Sequence of Protein kinase 7 (PK7), Plasmodium falciparum 3D7 (PF3D7_0213400) (Q7YTF7 1-343): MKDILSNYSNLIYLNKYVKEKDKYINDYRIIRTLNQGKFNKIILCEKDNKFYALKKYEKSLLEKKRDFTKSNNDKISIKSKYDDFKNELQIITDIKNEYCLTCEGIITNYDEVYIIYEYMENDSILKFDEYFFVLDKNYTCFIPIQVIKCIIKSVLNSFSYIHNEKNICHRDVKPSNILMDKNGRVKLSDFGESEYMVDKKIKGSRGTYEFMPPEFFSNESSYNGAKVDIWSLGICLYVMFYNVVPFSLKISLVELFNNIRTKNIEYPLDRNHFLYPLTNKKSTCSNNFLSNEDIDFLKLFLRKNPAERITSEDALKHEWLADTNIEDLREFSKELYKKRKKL
# [8] = target: Calcium-dependent protein kinase 4 (Plasmodium falciparum (isolate 3D7)) (UniProt Q8IBS5); experiment: PfCDPK4 kinase inhibitors, biochemical, TCAMS library (AID 1159588; cut-off not given, nearly all actives have IC50 up to about 0.91 µM); details: recombinant PfCDPK4, Kinase-Glo ATP depletion luminescence
# Sequence of Calcium-dependent protein kinase 4 (Plasmodium falciparum (isolate 3D7)) (Q8IBS5 whole entry, looked up): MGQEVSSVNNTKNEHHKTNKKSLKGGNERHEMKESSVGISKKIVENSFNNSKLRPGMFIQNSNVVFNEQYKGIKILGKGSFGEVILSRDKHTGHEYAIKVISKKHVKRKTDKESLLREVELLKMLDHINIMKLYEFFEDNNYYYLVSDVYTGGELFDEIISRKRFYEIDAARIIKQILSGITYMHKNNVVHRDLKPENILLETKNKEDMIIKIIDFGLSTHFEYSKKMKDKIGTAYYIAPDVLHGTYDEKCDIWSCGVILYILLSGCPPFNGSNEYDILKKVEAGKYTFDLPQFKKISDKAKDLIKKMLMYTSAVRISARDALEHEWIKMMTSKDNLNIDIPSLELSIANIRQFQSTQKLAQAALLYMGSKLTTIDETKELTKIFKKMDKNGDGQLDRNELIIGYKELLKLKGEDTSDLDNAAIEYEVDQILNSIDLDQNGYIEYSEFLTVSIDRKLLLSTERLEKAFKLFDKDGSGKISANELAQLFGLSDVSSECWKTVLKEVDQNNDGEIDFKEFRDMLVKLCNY
Compound,growth inhibition [1],inhibition [2],inhibition [3],growth inhibition [4],outcome [5],outcome [6],outcome [7],outcome [8]
Cc1cccc2[nH]c(-c3cccc(-c4ccc(NC(=O)CN5CCOCC5)cc4)c3)nc12,12%,59% (active),4%,94% (active),inactive,inactive,inactive,inactive
Cc1cc(-c2ccc3c(c2)CC[C@@H](N[C@@H](C)c2ccccc2)C3)cnc1N,7%,3%,-2%,98% (active),inactive,inactive,inactive,inactive
CCOC(=O)c1cnc2c(C(F)(F)F)cccc2c1Nc1ccc(O)cc1,67% (active),-7%,2%,96% (active),inactive,inactive,inactive,inactive
FC(F)(F)c1ccc(-c2ccc(CNC3CCN(CCN4CCOCC4)CC3)cc2)cc1,74% (active),44%,0%,103% (active),inactive,inactive,inactive,inactive
Cc1[nH]nc2ccc(-c3cc(OC[C@@H](N)Cc4ccccc4)cnc3-c3ccc(OCc4cccc(F)c4)cc3)cc12,59% (active),97% (active),-5%,98% (active),inactive,inactive,inactive,inactive
c1ccc(CN2CCN(CCNc3c4ccccc4nc4ccccc34)CC2)cc1,97% (active),44%,9%,100% (active),inactive,inactive,inactive,inactive
COc1cc(CNC[C@@H](O)[C@H](Cc2ccccc2)NC(=O)c2cc(OC(C)C)cc(N3CCCCS3(=O)=O)c2)cc(OC)c1,94% (active),7%,4%,100% (active),inactive,inactive,inactive,inactive
Cc1ccc2c(=O)n(C)c(=O)n(C)c2n1,-3%,15%,4%,98% (active),inactive,inactive,inactive,inactive
CCCNC(=O)c1ccc(N2CCC(c3ccccc3C)CC2)nc1,80% (active),6%,2%,86% (active),inactive,inactive,inactive,inactive
Cc1ccc(CNC(=O)[C@H](CC(C)C)Nc2cc(C)nc(Nc3ccccc3)n2)cc1,19%,12%,-1%,97% (active),inactive,inactive,inactive,inactive
CC(C)c1ccc(NC(=O)NC2CCN(CCCCCNC(=O)/C=C/c3ccc(Cl)c(Cl)c3)CC2)cc1,19%,-5%,-2%,100% (active),inactive,inactive,inactive,inactive
Cc1cccc(C(=O)Nc2ccnc(N3CCC(N(C)Cc4ccc(C#N)cc4)CC3)c2)c1,6%,12%,-4%,94% (active),inactive,inactive,inactive,inactive
C=CCc1cc(C)ccc1OCCCON1C(N)=NC(N)=NC1(C)C,96% (active),64% (active),-6%,96% (active),inactive,inactive,inactive,inactive
COc1ccc(CN2CCC(Oc3cccc(NC(=O)c4ccc(C(F)(F)F)cc4)c3)CC2)cc1,20%,35%,-6%,95% (active),inactive,inactive,inactive,inactive
CC(C)Oc1ccc(N2CCN(CCCCNC(=O)c3ccc(NC(=O)c4ccc(Cl)cc4)cc3)CC2)c(OC(C)C)c1,85% (active),31%,1%,102% (active),inactive,inactive,inactive,inactive
FC(F)(F)c1cccc(CNCC2CCN(CC3CCCCC3)CC2)c1,24%,21%,3%,101% (active),inactive,inactive,inactive,inactive
COC(=O)c1cccc(CNCc2cccc(-c3ccc(-c4nc5ccccc5[nH]4)cc3)c2)c1,51% (active),-3%,4%,99% (active),inactive,inactive,inactive,inactive
O=C(NCc1ccccc1)NC1CCN(c2ccnc3cc(Cl)ccc23)C1 (stereo not drawn),99% (active),13%,-2%,94% (active),inactive,inactive,inactive,inactive
COc1ccc(C(=O)Nc2ccc(Nc3nc(C)cc(N(C)C)n3)cc2)c(OC)c1,72% (active),34%,0%,100% (active),inactive,inactive,inactive,inactive
CC[C@H](C)[C@@H](C(=O)N1CCOCC1)N1CC[C@H](NS(=O)(=O)CC(C)(C)c2ccc(Cl)cc2)C1=O,95% (active),-1%,1%,101% (active),inactive,inactive,inactive,inactive
COc1ccc(OC)c(Cc2cnc3nc(N)nc(N)c3c2C)c1,97% (active),68% (active),5%,92% (active),inactive,inactive,inactive,inactive

Compound,growth inhibition [1],inhibition [2],inhibition [3],growth inhibition [4],outcome [5],outcome [6],outcome [7],outcome [8]
COc1ccc(CNCCCCCCNCCc2ccc(Cl)cc2)cc1OC,0%,21%,0%,96% (active),inactive,inactive,inactive,inactive
CCN1CCc2nc3ccccc3c(C(=O)Nc3ccc(C#N)cc3)c2C1,72% (active),24%,-1%,99% (active),inactive,inactive,inactive,inactive
COc1ccc(CCN(C)CCOc2ccc(NC(=O)c3cccc4c(=O)c5cc(SC)ccc5[nH]c34)cc2)cc1OC,82% (active),52% (active),0%,97% (active),inactive,inactive,inactive,inactive
Cc1ccc(C2(C)CC(C)(C)N(C(=O)COc3ccc4ccccc4c3)c3ccccc32)cc1 (stereo not drawn),98% (active),0%,-2%,100% (active),inactive,inactive,inactive,inactive
CC(C)(C)c1ccc(S(=O)(=O)Nc2cc(Cl)ccc2Cn2ccc(N3CCNCC3)nc2=O)cc1,74% (active),-9%,2%,95% (active),inactive,inactive,inactive,inactive
c1cc(-c2ccc(CNCCc3ccncc3)cc2)cc(-c2nc3ccccc3[nH]2)c1,99% (active),41%,-8%,101% (active),inactive,inactive,inactive,inactive
O=C(NCCCCCN1CCC(c2c[nH]c3ccccc23)CC1)Nc1cccc(C(F)(F)F)c1,11%,51% (active),-1%,97% (active),inactive,inactive,inactive,inactive
COc1cc(Nc2ccnc3ccc(C(C)(C)C)cc23)cc(OC)c1OC,80% (active),12%,1%,100% (active),inactive,inactive,inactive,inactive
CN(c1ccccc1)c1ccnc(/N=C(\N)Nc2ccc(Cl)cc2)n1,6%,30%,-1%,87% (active),inactive,inactive,inactive,inactive
Cc1ccc(O)cc1Nc1ccnc2cc(-c3csc(CN4CCN(C)CC4)n3)ccc12,77% (active),6%,-4%,100% (active),inactive,inactive,inactive,inactive
c1ccc2[nH]c(-c3ccc(-c4ccc(CNCCc5ccncc5)cc4)s3)nc2c1,98% (active),28%,-6%,101% (active),inactive,inactive,inactive,inactive
Cc1ccc(NC(=O)Nc2ccc(Cl)cc2)cc1-c1cccc(C(=O)Nc2ccc(F)cc2)c1,52% (active),8%,5%,96% (active),inactive,inactive,inactive,inactive
CC(C)(C)c1ccc(CNC(=O)c2ccc(-c3nc4ccc(Cl)cc4[nH]3)cc2)cc1,2%,14%,-2%,93% (active),inactive,inactive,inactive,inactive
O=S(=O)(c1ccccc1)C1CC1,65% (active),-3%,7%,89% (active),inactive,inactive,inactive,inactive
Cc1ccc(NC(=O)NC2CCN(CCCCCNC(=O)/C=C/c3ccc(Cl)c(Cl)c3)CC2)cc1C,25%,36%,-3%,101% (active),inactive,inactive,inactive,inactive
CN1CCN(CCCN(Cc2csc(-c3ccc(CNCc4ccccc4)cc3)n2)C(=O)Nc2cccc(Cl)c2)CC1,67% (active),32%,-5%,102% (active),inactive,inactive,inactive,inactive
CCCCCCN1CCC(NCc2ccc(Cl)cc2)CC1,9%,19%,-7%,98% (active),inactive,inactive,inactive,inactive
Cc1cccc(CNc2nc(C)cc(N[C@@H](Cc3ccccc3)C(=O)NC3CCCC3)n2)c1,97% (active),51% (active),-3%,100% (active),inactive,inactive,inactive,inactive
CC(C)CNCc1ccc(-c2cccc(CN(CCN(C)C)C(=O)CCC3CCCC3)c2)cc1,81% (active),56% (active),-11%,100% (active),inactive,inactive,inactive,inactive
COc1ccc2ncn(-c3ccc(C(N)=O)c(OCc4ccccc4C(F)(F)F)c3)c2c1,100% (active),18%,3%,98% (active),inactive,inactive,inactive,inactive
